According to PubChem BioAssay:
Values without a mark were called inactive. Calls of active or inactive are those of the source.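 How the source made its calls, unless noted: active means at least 20% inhibition of 6-phosphogluconate dehydrogenase activity; inactive means the rest.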

Assays:
[1] = target: 6-phosphogluconate dehydrogenase, decarboxylating (Homo sapiens) (UniProt P52209); test: 6PGD enzyme inhibitors, primary screen, biochemical, human, recombinant enzyme, NADPH absorbance (AID 1159550); details: recombinant 6PGD, NADPH absorbance 341 nm; at 10 µM; stronger effect = higher value
6-phosphogluconate dehydrogenase, decarboxylating (Homo sapiens), sequence (P52209 whole entry, looked up, the tested form may be a part): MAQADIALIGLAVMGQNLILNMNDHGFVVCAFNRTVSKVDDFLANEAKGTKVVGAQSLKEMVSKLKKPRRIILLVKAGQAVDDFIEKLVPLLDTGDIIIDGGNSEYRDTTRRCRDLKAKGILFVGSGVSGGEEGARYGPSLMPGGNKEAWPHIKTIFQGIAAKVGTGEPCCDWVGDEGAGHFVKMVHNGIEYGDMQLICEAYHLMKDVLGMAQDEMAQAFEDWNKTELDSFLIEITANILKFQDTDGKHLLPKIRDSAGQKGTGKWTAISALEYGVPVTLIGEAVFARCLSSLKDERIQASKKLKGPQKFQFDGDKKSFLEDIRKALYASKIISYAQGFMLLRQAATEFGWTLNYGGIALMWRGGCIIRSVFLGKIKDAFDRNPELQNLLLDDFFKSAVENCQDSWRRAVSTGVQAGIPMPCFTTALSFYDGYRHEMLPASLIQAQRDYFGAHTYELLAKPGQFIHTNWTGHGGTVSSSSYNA

[2] = target: Mitogen-activated protein kinase 7 (Homo sapiens) (UniProt Q13164); test: ERK5 transactivation activators in reporter cells, primary screen, cell-based, HTS (AID 1508626;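 active means luciferase signal above three times the same-plate solvent-only control wells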;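 further: luciferase driven by Gal4-ERK5 fusion binding five Gal4 sites before minimal TATA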); details: HeLa Gal4-ERK5 transactivation, 18 h, at 5 µM, stronger effect = higher value
Mitogen-activated protein kinase 7 (Homo sapiens), sequence (Q13164 whole entry, looked up, the tested form may be a part): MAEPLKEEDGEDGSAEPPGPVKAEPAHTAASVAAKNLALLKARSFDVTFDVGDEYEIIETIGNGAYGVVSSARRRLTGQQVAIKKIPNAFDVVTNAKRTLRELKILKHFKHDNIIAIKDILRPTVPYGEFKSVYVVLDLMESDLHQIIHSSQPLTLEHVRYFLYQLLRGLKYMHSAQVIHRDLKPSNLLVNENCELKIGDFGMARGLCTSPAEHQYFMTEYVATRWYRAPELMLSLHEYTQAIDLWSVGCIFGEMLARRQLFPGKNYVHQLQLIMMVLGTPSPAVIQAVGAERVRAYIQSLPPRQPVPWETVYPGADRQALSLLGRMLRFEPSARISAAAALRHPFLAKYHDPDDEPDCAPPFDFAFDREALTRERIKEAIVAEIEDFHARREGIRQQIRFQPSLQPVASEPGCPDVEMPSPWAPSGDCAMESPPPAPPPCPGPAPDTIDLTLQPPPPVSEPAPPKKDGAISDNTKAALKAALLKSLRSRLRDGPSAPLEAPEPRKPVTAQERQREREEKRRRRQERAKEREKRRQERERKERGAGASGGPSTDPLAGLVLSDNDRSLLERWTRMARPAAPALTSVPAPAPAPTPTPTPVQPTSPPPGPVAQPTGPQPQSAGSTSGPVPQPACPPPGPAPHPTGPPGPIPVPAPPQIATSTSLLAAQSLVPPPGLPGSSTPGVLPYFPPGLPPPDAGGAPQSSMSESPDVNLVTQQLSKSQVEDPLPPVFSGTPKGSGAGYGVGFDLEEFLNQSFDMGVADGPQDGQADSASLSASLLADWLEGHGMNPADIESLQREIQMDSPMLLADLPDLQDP

SMILES | inhibition [1] | luciferase signal [2] [AU]
COC(=O)C[C@H]1C(C)(C)[C@@H](O)[C@@H]2CC3=C4CC(O)O[C@@H](c5ccoc5)[C@]4(C)CCC3[C@@]1(C)C2=O (stereo not given in full) | -13.5% | 36
CC(=O)CC(=O)CCC(=O)O | 9.16% | 80
COc1ccc(-c2cc(=O)c3c(O)c(OC)c(O[C@@H]4O[C@H](CO[C@@H]5O[C@@H](C)[C@H](O)[C@@H](O)[C@H]5O)[C@@H](O)[C@H](O)[C@H]4O)cc3o2)cc1 | -2.78% | 76
COc1cccc2c1CCC1=CC(=O)CC[C@@]12C | -1.6% | 40
CC(=O)O[C@@H]1CC(=O)[C@@]2(C)C(CC(=O)[C@]3(C)C2CC[C@@]2(C)[C@H](c4ccoc4)OC(=O)C4OC423)C1(C)C (stereo not given in full) | 9.95% | 24
CC1(O)CC2C(CC1O)C2(C)C (stereo not given) | 13.8% | 60
CC(=O)OC(C)(C)[C@@H]1Cc2cc3ccc(=O)oc3cc2O1 | 2.42% | 40
COc1ccc(C2CC(=O)c3ccc(OC)cc3O2)cc1 (stereo not given) | 21.7% (active) | 84
O=c1cccc2cc(O)c(O)c(O)c2c1O | 16.8% | 60
C[C@H]1[C@H](C)CC[C@]2(CO)CC[C@]3(C)C(=CC[C@@H]4[C@@]5(C)CC[C@H](O)C(C)(C)[C@@H]5CC[C@]43C)[C@H]12 | -50.4% | 52
CC1C2[C@]3(CC[C@H]1C)CCC1(C)[C@@]2(C=CC2[C@@]4(C)CCC(=O)C(C)(C)C4CC[C@]21C)OC3=O (stereo not given in full) | 17.9% | 100
COC(=O)/C(=C1/OC(=O)C(c2ccccc2)=C1O)c1ccccc1 | 11.9% | 68
COc1ccc(-c2cc(=O)c3ccccc3o2)cc1OC | -3.02% | 76
CC(=O)O[C@H]1CC[C@@]2(C)C(=CC(=O)[C@H]3[C@@H]4CC[C@H]([C@H](C)CCCC(C)C)[C@@]4(C)CC[C@@H]32)C1 | -8.76% | 76
C[C@H](CCC(=O)O)[C@H]1CC[C@H]2[C@@H]3[C@H](O)C[C@@H]4C[C@H](O)CC[C@]4(C)[C@H]3C[C@H](O)[C@]12C | -7.09% | 28
CC(=O)N1CCC[C@H]1C(=O)O | 11.4% | 52
COC(=O)c1c(C)cc(OC)cc1O | -8.1% | 32
C=C1CCC2C(CC2(C)C)C(=C)CC/C1=N/O (stereo not given) | 16.7% | 88

SMILES | inhibition [1] | luciferase signal [2] [AU]
COc1cc(C/C=C/c2ccccc2)c(OC)cc1O | 9.29% | 56
CCC(=O)OC1[C@@H]2CC3=C4CC(=O)O[C@@H](c5ccoc5)[C@]4(C)CCC3[C@@](C)(C2=O)[C@@H](CC(=O)OC)C1(C)C (stereo not given in full) | -1.17% | 20
CC(C)=CCc1c2c(c(O)c3c(=O)c(O)c(-c4ccccc4)oc13)C=CC(C)(C)O2 | -4.34% | 64
CC(=O)O[C@H]1CC[C@@]2(C)[C@H](CC[C@@H]3[C@@H]2CC[C@]2(C)[C@@H]4[C@H](C[C@@H]32)O[C@]2(CC[C@@H](C)CO2)[C@H]4C)C1 | 13.5% | 44
CN1CCCC1c1cccnc1 (stereo not given) | 17.4% | 56
NC(=O)NCCC[C@H](N)C(=O)O | 15.5% | 72
COC(=O)[C@@H]1OC(=O)C2OC23[C@@]1(C)CCC1[C@]2(C)C(C[C@H](O)[C@]13C)C(C)(C)[C@H](OC(C)=O)C[C@@H]2OC(C)=O (stereo not given in full) | -8.14% | 24
COC(=O)[C@]1(C)CCC[C@]2(C)c3ccc(C(C)C)cc3C(=O)CC12 (stereo not given in full) | 13.7% | 32
COc1cccc(/C=C/C(=O)O)c1C(C)C | 0.939% | 24
COc1cc2ccc(=O)oc2c(O)c1O | 13.8% | 76
CC1(C)C[C@@H]2C(=O)CC[C@H]3O[C@]3(C)CC[C@H]21 | 14.4% | 44
CCOC(=O)c1c(C)cc(OC)cc1O | 13.5% | 84
COC(=O)[C@@H]1OC(=O)[C@H]2O[C@@]23[C@@]1(C)CCC1[C@@]2(C)CCC(=O)C(C)(C)C2C[C@@H](OC(C)=O)[C@]13C (stereo not given in full) | 7.3% | 40
COc1cc(O)c2c(=O)cc(-c3ccc(OC)c(-c4c(O)cc(O)c5c(=O)cc(-c6ccc(O)cc6)oc45)c3)oc2c1 | -1.48% | 24
C[C@H]1[C@H](C)CC[C@]2(C(=O)O)CC[C@]3(C)C(=CC[C@@H]4[C@@]5(C)C[C@@H](O)[C@H](O)[C@@](C)(CO)[C@@H]5[C@H](O)C[C@]43C)[C@H]12 | 2.44% | 48
N[C@@H](CCC(=O)N[C@@H](CSC(CC(=O)O)C(=O)O)C(=O)NCC(=O)O)C(=O)O (stereo not given in full) | 6.35% | 68
C=C1[C@@H]([C@@]2(C)C=CC(=O)C(C)(C)[C@@H]2CC(=O)OC)CC[C@@]2(C)C(c3ccoc3)OC(=O)[C@H]3O[C@]132 (stereo not given in full) | 0.696% | 20
